# This is a sample that favours compounds with a hit; in the whole collection about 5.2% have one here.
# SKN-1 block: blocks SKN-1 activity in C. elegans; C. elegans VP596 Pgst-4::GFP/RFP ratio, acrylamide-induced, 24 h; inhibition, % at 21.8 µM; actives 0.49% (n = 360,000); AID 624304;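 active = interference check ratio from 0.5 to 1.5 plus GFP to RFP signal ratio inhibition reaching or exceeding a fixed threshold, cut at about 30% in these data, passing the limit was not always enough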
# NadD block: NadD (S. aureus) enzyme inhibition | purified NadD enzyme, colorimetric absorbance read-out | inhibition, % at 20 µM | actives 0.78% (n = 360,000); in the data active = inhibition above about 26%
# SMARCA2 activ: increases SMARCA2 function in MMTV reporter cells; actives 1% (n = 370,000); MG213 cells, MMTV-luciferase reporter, dexamethasone, overnight; activation, % at 9.1 µM; in the data active = activation above about 7.8%;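 also: 0% = vehicle wells and 100% = reference activator wells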
# NR3A LBD binder: modulates the human NR3A ligand-binding domain | NR3A LBD differential scanning fluorimetry, Tm shift; 0% = protein alone, 100% = glycine-bound protein | Tm shift relative to glycine control, % at 25 µM | actives 2.5% (n = 340,000) | AID 1259313;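 active = melting temperature shift of at least 10% of the positive control shift, at one fixed dose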
# Vif imaging: HIV Vif inhibition | HEK293T cells, Vif self-association by quenched fluorescence, imaging, 24 h | inhibition, % at 7.49 µM | actives 0.35% (n = 340,000) | AID 602346; in the data active = inhibition above about 50%, passing the limit was not always enough
# esBAF inh: blocks esBAF chromatin remodeling in mouse ES cells; Bmi1-luciferase knock-in reporter, 24 h; 100% = twice the neutral-well signal; reporter increase, % at 12.5 µM; actives 2% (n = 350,000); AID 602393; in the data active = activation above about 40%;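 also: 0% = median of the plate's neutral control wells and 100% = double that signal; a rise in the Bmi1 reporter signal indicates esBAF inhibition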
# Active calls of the source: *; ? = inconclusive; . = no result shown.
SMILES,SKN-1 block,NadD block,SMARCA2 activ,NR3A LBD binder,Vif imaging,esBAF inh
FCCCOc1ccc(-c2nccc(-c3ccccn3)n2)cc1,66*,-6,1,0,-3,11
CCOC(=O)Cc1csc(NC(=O)Nc2cccc(OC)c2)n1,-1,-5,-2,14*,4,27
C=CCNc1nc(C(=O)OCC(=O)c2ccc(F)cc2)cs1,-2,-2,4,1,-8,30
Cc1nn(CCOc2ccccc2)c(=O)n1-c1ccccc1,-10,9,2,1,-6,43*
O=C(COc1ccc(Cl)cc1[N+](=O)[O-])NC1CCCCC1,-15,0,0,0,-20,101*
CC(=O)Nc1nc(C)c(CCC2OCCO2)c(=O)[nH]1,24,-7,0,12*,-4,.
O=C(C[C@@H]1CC[C@@H]2[C@H](COC[C@H](O)CN2C(=O)c2ccccn2)O1)NC1CCC1,.,.,.,.,.,3
Cn1cnc([N+](=O)[O-])c1S(=O)(=O)Nc1ccccc1,6,1,3,0,23,-2
CC(=O)c1ccc(NC(=O)Nc2ccc([N+](=O)[O-])cc2)cc1,8,-4,-3,-1,4,.
COc1ccc(CN(C)C[C@@H]2Oc3ccc(NC(=O)Cn4cnnn4)cc3CC(=O)N([C@@H](C)CO)C[C@@H]2C)cc1,.,.,.,.,.,-6
O=C(Nc1cccc(NC(=O)c2ncn[nH]2)c1)c1cccc(Cl)c1,6,1,-1,12*,-5,3
CCOC(=O)C1=C(C)Nc2nc3ccccc3n2C1c1ccc(O)cc1 (stereo not given),-2,0,0,-1,-6,.
Cc1cccc(CCNc2nc3ccc(C)cc3n3cnnc23)c1,7,-9,2,1,-9,46*
COc1cc(NC(=O)c2cccs2)c(OC)cc1NC(=O)Nc1ccc(F)cc1,-2,1,-3,25*,-2,-3
N#C[C@@H]1[C@H](c2ccccc2)[C@@H](CO)N1C(=O)CN1CCOCC1,.,.,.,.,.,3
CN1CCN(S(=O)(=O)c2ccc(NC(=O)Nc3cccc(Cl)c3)cc2)CC1,-14,-2,-1,14*,-17,-1
Cc1cc(Cl)c2oc(C(=O)N3CCOCC3)c(C)c2c1,14,-3,3,.,14,67*
CC(=O)NS(=O)(=O)c1ccc(NC(=O)C2c3ccccc3Oc3ccccc32)cc1,7,-6,-2,11*,-10,.
N#C/C(=N\O)c1nc2ccccc2[nH]1,6,1,-1,22*,-6,.
Cc1cc(C)nc(NC(=O)/C=C/c2ccc(Cl)cc2Cl)c1,-21,-1,6,1,-3,66*
CO[C@@H]1CN(C)C(=O)c2cc(NC(=O)NC3CCCCC3)ccc2OC[C@H](C)N(C(C)=O)C[C@@H]1C,.,.,.,.,.,-3
O=C(NCC1CCCCC1)[C@@H]1N[C@@H]2c3ccc(C4=CCCCC4)c(=O)n3C[C@@H]2[C@H]1CO,.,.,.,.,.,5
Cc1noc(C)c1NC(=O)Nc1cccc2c1O[C@H](CN(C)C)[C@@H](C)CN([C@H](C)CO)C2=O,.,.,.,.,.,0
CCOc1ccc(C(=O)c2cc([N+](=O)[O-])ccc2N2CCOCC2)cc1,12,-3,4,-1,74*,.
Cc1noc(C)c1NC(=O)Nc1ccc2c(c1)C(=O)N([C@@H](C)CO)C[C@@H](C)[C@H](CN(C)C(=O)Nc1ccc3c(c1)OCO3)OCCCC[C@@H](C)O2,.,.,.,.,.,2
SMILES,SKN-1 block,NadD block,SMARCA2 activ,NR3A LBD binder,Vif imaging,esBAF inh
CNc1cc([N+](=O)[O-])ccc1N/C=C/C(=O)c1ccc2c(c1)OCO2,-9,13,0,13*,6,.
CNC[C@@H]1OCCCC[C@H](C)Oc2ccc(NC(=O)NC3CCCCC3)cc2C(=O)N([C@@H](C)CO)C[C@H]1C,.,.,.,.,.,-1
O=C(Cc1c(Cl)cccc1Cl)OCc1ccccn1,-6,-2,2,1,-5,49*
O=C(C[C@@H]1CC[C@H]2[C@@H](COC[C@@H](O)CN2CCC(F)(F)F)O1)NCC1CC1,.,.,.,.,.,2
CC1C(O)=C(c2nc3ccccc3[nH]2)C(=N)N1c1ccccc1 (stereo not given),-19,-4,2,0,9,48*
COc1ccc(CNC(=O)Cc2nn(C)c(=O)c3ccccc23)cc1,-2,-6,-2,11*,1,.
COc1ccc(C(=O)NCCc2c[nH]c3ccccc23)cc1OC,6,-6,-2,7,-4,-5
CO[C@@H]1CN(C)C(=O)c2cc(NC(=O)c3cc(C)on3)ccc2OC[C@H](C)N(C(C)=O)C[C@H]1C,.,.,.,.,.,-3
COc1ccc(S(=O)(=O)Nc2ccc3c(c2)C(=O)N([C@H](C)CO)C[C@H](C)[C@H](CN(C)C(=O)NC(C)C)O3)cc1,.,.,.,.,.,-4
Nc1nccc(-c2cccs2)n1,6,-3,3,1,7,.
COCCNC(=O)c1cc(-c2ccc(Cl)c(Cl)c2)on1,-2,2,1,-11,3,52*
Brc1cc2c(cc1/C=N/Nc1nc3ccccc3s1)OCO2,4,15,-2,0,19,68*
O=C(C[C@H]1CC[C@H]2[C@@H](COC[C@H](O)CN2C(=O)c2cccnc2)O1)Nc1ccc(-c2ccccc2)cc1,.,.,.,.,.,4
O=[N+]([O-])c1cc(CN2CCCC2)c2cccnc2c1O,7,74*,.,-16,10,.
Cc1cc(-c2nc(-c3ccc(C(C)(C)C)cc3)no2)no1,-4,0,4,0,-11,62*
C[C@H](CO)N1C[C@H](C)[C@H](CN(C)CC2CC2)Oc2c(NC(=O)c3nc4ccccc4s3)cccc2C1=O,.,.,.,.,.,0
CCOc1ccccc1N(CC(=O)NCC1CCCO1)C(=O)CCC(=O)Nc1nccs1 (stereo not given),18,-3,-2,-1,61*,-4
N#Cc1ccc(NC(=S)/N=C(\N)c2ccccc2)cc1,17,0,-1,.,0,?
O=C(NCc1ccc2c(c1)OCO2)c1cc(-c2ccccc2Cl)on1,-1,3,-1,2,-2,5
C[C@@H]1CCCCO[C@@H](CN(C)C(=O)c2ccccc2)[C@@H](C)CN([C@@H](C)CO)C(=O)c2cc(NC(=O)Cc3ccccc3)ccc2O1,.,.,.,.,.,0
CN(C)/C=N/C(=S)Nc1ccc(Cl)c(Cl)c1,13,5,2,1,-9,63*
COc1cc(OC)cc(C(=O)N[C@H](C(=O)Nc2ccc3c(c2)OCO3)C(C)C)c1,-4,-2,-2,0,91*,-5
O=C(OCc1nc2ccsc2c(=O)[nH]1)c1cc(Br)c(Br)s1,1,3,-1,22*,0,4
CCCCCC(=O)Nc1cccc(C2=NOC3(C2)C[C@H](C(N)=O)N(C(=O)CCCCC)C3)c1 (stereo not given in full),5,2,0,2,.,5
